According to PubChem BioAssay (NCI):
“And” between values parts separate entries of the source, which are not always exact repeats. Equal values may be shown once. About 83,000 compounds went through this panel and 20% of them were active in at least one assay; those are over-represented in the sample as a whole.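 Assay: single dose, 48 h. Readout: percent growth (0 = no net growth; negative = cell death). Active: <10.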 The source made the active and inactive calls.

Tests used:
Test in all cases: NCI-60 one-dose screen, 48 h (100 = growth as untreated, 0 = no growth, -100 = all killed)
Conditions in all cases: 10 µM unless noted
NCI-H23 lung = system: NCI-H23 lung
NCI-H226 lung = system: NCI-H226 lung
NCI-H322M lung = system: NCI-H322M lung
NCI-H460 lung = system: NCI-H460 lung
HOP-92 NSCLC = system: HOP-92 NSCLC
A549/ATCC NSCLC = system: A549/ATCC NSCLC
786-0 renal = system: 786-0 renal
COLO 205 colon = system: COLO 205 colon
DU-145 prostate = system: DU-145 prostate
K-562 leukemia = system: K-562 leukemia
MALME-3M melanoma = system: MALME-3M melanoma
MDA-MB-231 breast = system: MDA-MB-231 breast
RXF 393 renal = system: RXF 393 renal
SF-268 CNS = system: SF-268 CNS
SF-295 CNS = system: SF-295 CNS
SF-539 CNS = system: SF-539 CNS
UACC-257 melanoma = system: UACC-257 melanoma
M14 melanoma = system: M14 melanoma
HOP-62 NSCLC = system: HOP-62 NSCLC
NCI-H522 lung = system: NCI-H522 lung

Row | SMILES | growth (NCI-H23 lung) | growth (NCI-H226 lung) | growth (NCI-H322M lung) | growth (NCI-H460 lung) | growth (HOP-92 NSCLC) | growth (A549/ATCC NSCLC) | growth (786-0 renal) | growth (COLO 205 colon) | growth (DU-145 prostate) | growth (K-562 leukemia) | growth (MALME-3M melanoma) | growth (MDA-MB-231 breast) | growth (RXF 393 renal) | growth (SF-268 CNS) | growth (SF-295 CNS) | growth (SF-539 CNS) | growth (UACC-257 melanoma) | growth (M14 melanoma) | growth (HOP-62 NSCLC) | growth (NCI-H522 lung)
1 | CCOC(=O)C1=C(C)NC(C)=C(C(=O)OCC)C1 | 103% (inactive) and 92.2% (inactive) | 96.7% (inactive) and 96.4% (inactive) | 108% (inactive) and 102% (inactive) | 107% (inactive) and 98.2% (inactive) | 79.2% (inactive) and 89.5% (inactive) | 104% (inactive) and 99% (inactive) | 117% (inactive) and 87.5% (inactive) | 126% (inactive) and 96.4% (inactive) | 109% (inactive) and 110% (inactive) | 127% (inactive) and 110% (inactive) | 110% (inactive) and 99.7% (inactive) | 93.5% (inactive) and 117% (inactive) | 103% (inactive) | 104% (inactive) and 111% (inactive) | 82.6% (inactive) and 95.7% (inactive) | 90.8% (inactive) and 95.6% (inactive) | 105% (inactive) and 102% (inactive) | 162% (inactive) and 98% (inactive) |  | 
2 | CC(=O)Nc1cscc1NC(C)=O | 103% (inactive) | 96.8% (inactive) | 80.1% (inactive) | 101% (inactive) | 112% (inactive) | 104% (inactive) | 101% (inactive) | 100% (inactive) | 98.4% (inactive) | 125% (inactive) | 88.4% (inactive) | 101% (inactive) | 107% (inactive) | 96.2% (inactive) | 87.3% (inactive) | 90.7% (inactive) | 104% (inactive) | 104% (inactive) |  | 
3 | CC(NC(=O)CCl)c1ccccc1 (stereo not drawn) | 99.9% (inactive) | 96.3% (inactive) |  | 99.7% (inactive) | 89% (inactive) | 104% (inactive) | 104% (inactive) | 104% (inactive) | 103% (inactive) | 109% (inactive) | 99.4% (inactive) | 111% (inactive) | 98.7% (inactive) | 98.3% (inactive) | 102% (inactive) | 104% (inactive) | 100% (inactive) | 93.8% (inactive) | 107% (inactive) | 98% (inactive)
4 | Cc1ccc2cccc([N+](=O)[O-])c2n1 | 108% (inactive) and 95% (inactive) | 101% (inactive) |  | 117% (inactive) and 107% (inactive) | 123% (inactive) and 96.2% (inactive) |  | 118% (inactive) and 98.3% (inactive) | 104% (inactive) and 106% (inactive) | 116% (inactive) and 109% (inactive) | 91% (inactive) and 88.7% (inactive) | 99.1% (inactive) and 108% (inactive) | 107% (inactive) and 104% (inactive) | 119% (inactive) and 110% (inactive) | 103% (inactive) | 108% (inactive) and 110% (inactive) | 105% (inactive) and 103% (inactive) | 102% (inactive) and 107% (inactive) | 121% (inactive) and 97.9% (inactive) | 103% (inactive) and 95.1% (inactive) | 90.2% (inactive) and 93.8% (inactive)
5 | CCN(CC)Cc1cc2[nH]c3c4ccc(Cl)cc4ncc3c2cc1OC | 68.4% (inactive) | 84.1% (inactive) and 93.4% (inactive) |  | 0.598% (active) and 14% (inactive) | 60.6% (inactive) and 78% (inactive) |  | 81% (inactive) and 86.3% (inactive) | -16.9% (active) and 1.13% (active) | 10.7% (inactive) | -45.5% (active) | 77.2% (inactive) and 107% (inactive) | -4.73% (active) and 16.6% (inactive) | -43.2% (active) and -29.8% (active) | 22.9% (inactive) and 89.1% (inactive) | 102% (inactive) and 90.9% (inactive) | -73.3% (active) and -71.9% (active) | 94.5% (inactive) and 104% (inactive) | -49.3% (active) and -42.6% (active) | 80.7% (inactive) and 87.9% (inactive) | 244% (inactive) and 12.6% (inactive)
6 | COc1cc2c(cc1O)C(=O)CCCC2 | 91.8% (inactive) | 102% (inactive) |  | 103% (inactive) | 82.9% (inactive) | 110% (inactive) | 94.9% (inactive) | 143% (inactive) | 117% (inactive) | 124% (inactive) | 108% (inactive) | 108% (inactive) | 105% (inactive) | 90.3% (inactive) | 83.8% (inactive) | 99.6% (inactive) | 121% (inactive) |  | 91.5% (inactive) | 70.6% (inactive)
7 | O=C(O)COc1ccccc1F | 106% (inactive) | 94.2% (inactive) |  | 101% (inactive) | 96.3% (inactive) | 110% (inactive) | 102% (inactive) | 114% (inactive) | 108% (inactive) | 92.5% (inactive) | 108% (inactive) | 115% (inactive) | 92.3% (inactive) | 107% (inactive) | 106% (inactive) | 97.4% (inactive) | 115% (inactive) | 103% (inactive) | 117% (inactive) | 106% (inactive)
8 | S=c1nn[nH]n1C1CCCCC1 | 111% (inactive) | 102% (inactive) |  | 95.7% (inactive) |  | 106% (inactive) | 99.7% (inactive) | 123% (inactive) | 105% (inactive) | 122% (inactive) | 95.8% (inactive) | 116% (inactive) | 148% (inactive) | 105% (inactive) | 97% (inactive) | 106% (inactive) | 97.8% (inactive) |  | 126% (inactive) | 117% (inactive)
9 | COC(=O)c1nc(N)nc(C(=O)OC)c1C(=O)c1ccc(F)cc1 | 105% (inactive) | 110% (inactive) |  | 117% (inactive) | 101% (inactive) | 114% (inactive) | 108% (inactive) | 117% (inactive) | 111% (inactive) | 109% (inactive) | 104% (inactive) | 103% (inactive) | 104% (inactive) | 103% (inactive) | 101% (inactive) | 103% (inactive) | 110% (inactive) | 108% (inactive) |  | 103% (inactive)
10 | CCOC(=O)c1ccncc1 | 109% (inactive) | 91.3% (inactive) |  | 104% (inactive) |  | 104% (inactive) | 106% (inactive) | 103% (inactive) | 104% (inactive) | 99.3% (inactive) | 113% (inactive) | 110% (inactive) | 107% (inactive) | 101% (inactive) | 96.2% (inactive) | 108% (inactive) | 116% (inactive) | 102% (inactive) | 98.5% (inactive) | 98.3% (inactive)
11 | COCCNC(C)=O | 107% (inactive) | 90.3% (inactive) |  | 102% (inactive) | 102% (inactive) | 104% (inactive) | 97.5% (inactive) | 108% (inactive) | 112% (inactive) | 105% (inactive) | 114% (inactive) | 99.2% (inactive) | 104% (inactive) | 101% (inactive) | 96.3% (inactive) | 99.5% (inactive) | 112% (inactive) | 109% (inactive) | 98.4% (inactive) | 96.6% (inactive)
12 | Cc1cc2nc3ccc(=[N+](C)C)cc-3sc2cc1N | 21.7% (inactive) | 43.3% (inactive) and 58.9% (inactive) | 22.6% (inactive) and 38.3% (inactive) | 6.67% (active) and 7.84% (active) |  | 6.81% (active) and 7.05% (active) | 39.4% (inactive) and 35.9% (inactive) | -68.6% (active) and -23.5% (active) | 3.25% (active) and -41.6% (active) | 7.3% (active) | -47.8% (active) and -3.68% (active) | -18.8% (active) and -10.4% (active) | 51.6% (inactive) and 36% (inactive) | -8.64% (active) and -29.4% (active) | 4.64% (active) and 15.1% (inactive) | -39.6% (active) and 3.1% (active) | 24.9% (inactive) and 61.4% (inactive) | -26.3% (active) and 8.5% (active) |  | -55.4% (active) and 13% (inactive)
13 | C/C=C(/C(=O)NC(N)=O)C(C)C | 104% (inactive) | 116% (inactive) |  | 100% (inactive) | 94.5% (inactive) | 97.7% (inactive) | 96.9% (inactive) | 97.5% (inactive) | 105% (inactive) | 109% (inactive) | 106% (inactive) | 114% (inactive) | 171% (inactive) | 87.2% (inactive) | 108% (inactive) | 115% (inactive) | 104% (inactive) | 93.9% (inactive) | 111% (inactive) | 108% (inactive)
14 | COc1cc(Cl)ccc1C | 90.3% (inactive) | 98.3% (inactive) |  | 34% (inactive) | 99.3% (inactive) |  | 100% (inactive) | 94.1% (inactive) | 5.38% (active) | 83.3% (inactive) | 93.7% (inactive) | 85.9% (inactive) | 91.2% (inactive) | 83.9% (inactive) | 79.2% (inactive) | 104% (inactive) | 85% (inactive) | 95.8% (inactive) | 99.5% (inactive) | 57% (inactive)
15 | CC(=O)Oc1cc(C(C)C)c(OCCN(C)C)cc1C | 99.8% (inactive) and 105% (inactive) | 120% (inactive) and 103% (inactive) |  | 115% (inactive) and 103% (inactive) |  | -83.3% (active) and 99.8% (inactive) | 99.6% (inactive) and 104% (inactive) | 114% (inactive) and 108% (inactive) | 124% (inactive) and 118% (inactive) | 115% (inactive) and 124% (inactive) | 97.5% (inactive) and 106% (inactive) | 103% (inactive) and 112% (inactive) | 112% (inactive) and 101% (inactive) | 112% (inactive) and 109% (inactive) | 103% (inactive) and 92% (inactive) | 112% (inactive) and 99.6% (inactive) | -91.1% (active) and 97.5% (inactive) | 99.8% (inactive) | 110% (inactive) and 97.1% (inactive) | 112% (inactive) and 115% (inactive)
